Source: ChEMBL document CHEMBL1201862, “PubChem BioAssay data set” (2004)
Hit rate of the full screen: of about 58,000 sequences, about 3,500 (6%) were called active. Cut-off read from the data, not from the text of the source: active = GI50 up to about 1.1 µM and inactive = higher. The list is a sample of the results. Measured potencies and affinities stand elsewhere.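 Cells were grown in 96-well plates and exposed to each compound for 48 hours at five concentrations; endpoints were interpolated linearly between bracketing concentrations, or set to the highest concentration if not reached. GI50 is the concentration that inhibits growth by half.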

System: SN12C
Assay: NCI tumour cell line growth inhibition, 48 h

Row | Substance | GI50
1 | [Bis(aminomethyl)pentamethylenesilane]dichloropaltinum(II), CHEMBL2146202 | 1.87 µM
2 | [Bis(aminomethyl)pentamethylenesilane]tetrachloropaltinum(IV), CHEMBL2146204 | 2 µM
3 | [Bis(aminomethyl)tetramethylenesilane]tetrachloropaltinum(IV), CHEMBL2146189 | 2.64 µM
4 | cis-Bis[[(trimethylsilyl)methyl]amino]tetrachloroplatinum(IV), CHEMBL2146191 | 13.1 µM
5 | [Bis(aminomethyl)dimethylsilane]tetrachloroplatinum(IV), CHEMBL2146190 | 8.45 µM
6 | mu-(1,7-nanodiamine-N,N')bis-(cis-aminedichloroplatimum (II)), CHEMBL2146215 | 0.387 µM
7 | [Bis(aminomethyl)tetramethylenesilane]dichloropaltinum(II), CHEMBL2146205 | 23.9 µM
8 | [Bis(aminomethyl)dimethylsilane]dichloroplatinum (II), CHEMBL2146201 | 32.4 µM
9 | [Bis(aminomethyl)diethylsilane]tetrachloroplatinum(IV), CHEMBL2146203 | 2.34 µM
10 | [Bis(aminomethyl)ethylmethylsilane]tetrachloroplatinum(IV), CHEMBL2146192 | 4.25 µM
11 | CISPLATIN, CHEMBL11359 | 4.83 µM
